“And” between values parts separate entries of the source, which are not always exact repeats. Identical values can stand only once. Inconclusive results are not listed. Entries that show only a call come without a potency. A structure can be active in one record and inactive in another. The source made the active and inactive calls. Calls follow the shape of the dose curve; as a rule, active = well fitted curve in the direction sought with a large enough effect; inconclusive = small, poorly fitted or top-dose-only effect, or another doubt; inactive = no such curve, though single readings can be large; an effect the other way counts as inactive or inconclusive. Non-standard residues stand in square brackets, D forms with d. Residues, ends and D or L forms follow the SMILES beside them. *: point of attachment. Sta = CC(C)C[C@H](N)[C@@H](O)CC(=O)O; Isovaleryl = CC(C)CC(=O)*

The subject of the first assay is Tov112D. As to the kind of experiment: Primary qHTS to identify gynecologic anti-cancer compounds using libraries of approved drugs and bioactive compounds (AID 1345084). Also: nearly all actives have a fitted effect of over 55% in size. Also: potency is read from the fitted curve at half-maximal effect. Conditions: Gynecologic cancer cell panel viability, ATPlite luminescence, 48 h; series mostly up to 57.5 µM. An outline of the steps:
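Cytotoxicity screen measuring ATP content by luciferase luminescence. Each compound is applied at five concentrations for 48 h at 37 C with 5% CO2.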
Take `CS(=O)(=O)OCCCCOS(C)(=O)=O`: the Potency entry was “inactive”.
Take `CC(C)c1ccc2oc3nc(N)c(C(=O)O)cc3c(=O)c2c1`: the Potency was 7.94 µM (active).
With `c1ccc2[nH]c(-c3cscn3)nc2c1`, the Potency entry was “inactive”.
`CN(C)C(=O)COC(=O)Cc1ccc(OC(=O)c2ccc(N=C(N)N)cc2)cc1`: the Potency entry was “inactive”.
Turning to `Cc1cc2c(s1)Nc1ccccc1N=C2N1CCN(C)CC1`, the Potency entry is “inactive”.
`Cc1cc(C2CCCCC2)n(O)c(=O)c1`: the Potency is 7.08 µM (active).
As to `CC1=C(C)C(=O)C(C(CCCCCC(=O)O)c2ccccc2)=C(C)C1=O` (stereo not given), the Potency entry was “inactive”.
`CC(=O)NC[C@H]1CN(c2ccc(N3CCOCC3)c(F)c2)C(=O)O1`: the Potency entry is “inactive”.
As for `NNc1nncc2ccccc12`, the Potency entry is “inactive”.
Consider `CC(S)C(=O)NCC(=O)O` (stereo not given), for which the Potency result was “inactive”.
With `Cc1ccc(Nc2nccc(N(C)c3ccc4c(C)n(C)nc4c3)n2)cc1S(N)(=O)=O`, the Potency entry was “inactive”.
Take `Cc1c(C(=O)NN2CCCCC2)nn(-c2ccc(Cl)cc2Cl)c1-c1ccc(Cl)cc1`: the Potency entry was “inactive”.
On to `CCCc1cc(=O)[nH]c(=S)[nH]1`, for which the Potency entry is “inactive”.
Regarding `Clc1ccc(C(Cn2ccnc2)OCc2ccc(Sc3ccccc3)cc2)c(Cl)c1` (stereo not given), the Potency entry was “inactive”.
For `COCCCOc1ccnc(CS(=O)c2nc3ccccc3[nH]2)c1C` (stereo not given), the Potency entry was “inactive”.
Regarding `CC[C@]1(O)C[C@H]2CN(CCc3c([nH]c4ccccc34)[C@@](C(=O)OC)(c3cc4c(cc3OC)N(C=O)[C@H]3[C@@](O)(C(=O)OC)[C@H](OC(C)=O)[C@]5(CC)C=CCN6CC[C@]43[C@@H]65)C2)C1`, the Potency is 0.178 µM (active).
In the case of `CC1(C)CCC(C)(C)c2cc(NC(=O)c3ccc(C(=O)O)cc3)ccc21`, the Potency entry is “inactive”.
For `COc1ccccc1N1CCN(CCN(C(=O)C2CCCCC2)c2ccccn2)CC1`, the Potency result is “inactive”.
As for `Cc1c(OCC(F)(F)F)ccnc1CS(=O)c1nc2ccccc2[nH]1` (stereo not given), the Potency result is “inactive”.
Turning to `COc1cc2c(N3CCN(C(=O)Nc4ccc(OC(C)C)cc4)CC3)ncnc2cc1OCCCN1CCCCC1`, the Potency entry was “inactive”.
As for `CC(C)CC(=O)N[C@H](C(=O)N[C@H](C(=O)N[C@@H](CC(C)C)[C@@H](O)CC(=O)N[C@@H](C)C(=O)N[C@@H](CC(C)C)[C@@H](O)CC(=O)O)C(C)C)C(C)C` (Isovaleryl-VV[Sta]A[Sta]-OH), the Potency result is “inactive”.
Consider `Clc1ccc(C(Cn2ccnc2)OCc2ccsc2Cl)c(Cl)c1` (stereo not given), for which the Potency entry was “inactive”.
Take `N=C(N)c1ccc2cc(OC(=O)c3ccc(N=C(N)N)cc3)ccc2c1`: the Potency entry was “inactive”.
Consider `CCOC(=O)c1c(C)n(C)c2ccc(O)cc12`, for which the Potency entry is “inactive”.
Regarding `CN(C)C(=O)[C@H](O)[C@H](Cc1ccccc1)NC(=O)c1cc2cc(Cl)ccc2[nH]1`, the Potency entry was “inactive”.
Consider `Cc1ccc(C(=O)c2cc(O)c(O)c([N+](=O)[O-])c2)cc1`, for which the Potency result was “inactive”.
As for `O=C(O)c1cccc(-c2noc(-c3ccccc3F)n2)c1`, the Potency is 7.94 µM (active) and 10 µM (active).
Consider `CCC1=C(C)CN(C(=O)NCCc2ccc(S(=O)(=O)NC(=O)NC3CCC(C)CC3)cc2)C1=O` (stereo not given), for which the Potency result was “inactive”.
Consider `CC(=O)Nc1ccc(O)cc1`, for which the Potency result is “inactive”.
Same read-out and setting: under `OC(CN1CCN(c2cccc(Cl)c2)CC1)C(c1ccccc1)c1ccccc1` (stereo not given) stands “inactive”.
As for `O=C(NOCC1CC1)c1ccc(F)c(F)c1Nc1ccc(I)cc1Cl`, the Potency is 28.2 µM (active) and inactive.
`Cc1cc(=O)c2c(O)c3c(O)cc(=O)c4c3c3c(cc(O)c1c23)C(C)(C)C=4O`: the Potency is 2.24 µM (active).
Take `COc1cc(C(C)=O)ccc1OCCCN1CCC(c2noc3cc(F)ccc23)CC1`: the Potency entry was “inactive”.
Take `COc1cc2nc(N3CCN(C(=O)C4CCCO4)CC3)nc(N)c2cc1OC` (stereo not given): the Potency result was “inactive”.
For `Cc1ncc([N+](=O)[O-])n1CC(C)O` (stereo not given), the Potency result was “inactive”.
`O=C(O)CCNC(=O)c1ccc(N=Nc2ccc(O)c(C(=O)O)c2)cc1`: the Potency result was “inactive”.

Tested on in another assay: not listed separately
Briefly: Drug repurposing screens with cells derived from glioblastoma tumor samples (AID 1345199). Also: nearly all actives have a fitted effect of over 40% in size. To be noted: GBM patient neurospheres viability, ATP luminescence, 48 h; at 45.9 µM (top of the series); tumour line B. Summed up: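 Primary testing used CD133+ neurospheres from four GBM patients, seven concentrations, 48 h exposure and ATP-based viability; confirmation added three slower-growing patient lines.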
Regarding `CS(=O)(=O)OCCCCOS(C)(=O)=O`, the activity, negative = cell killing is -4.65% (inactive).
Take `c1ccc2[nH]c(-c3cscn3)nc2c1`: the activity, negative = cell killing was -26.3% (inactive).
Same read-out and setting: under `CN(C)C(=O)COC(=O)Cc1ccc(OC(=O)c2ccc(N=C(N)N)cc2)cc1` stands -12.3% (inactive); under `CC1=C(C)C(=O)C(C(CCCCCC(=O)O)c2ccccc2)=C(C)C1=O` (stereo not given), -10.7% (inactive); under `Cc1ccc(Nc2nccc(N(C)c3ccc4c(C)n(C)nc4c3)n2)cc1S(N)(=O)=O`, -23.7% (inactive).
For `CCCc1cc(=O)[nH]c(=S)[nH]1`, the activity, negative = cell killing is -8.42% (inactive).
With `CC1(C)CCC(C)(C)c2cc(NC(=O)c3ccc(C(=O)O)cc3)ccc21`, the activity, negative = cell killing was -10.2% (inactive).
In the case of `Cc1c(OCC(F)(F)F)ccnc1CS(=O)c1nc2ccccc2[nH]1` (stereo not given), the activity, negative = cell killing was -26% (inactive).
For `N=C(N)c1ccc2cc(OC(=O)c3ccc(N=C(N)N)cc3)ccc2c1`, the activity, negative = cell killing was -0.17% (inactive).
On the same count and under the same terms, as for `CCOC(=O)c1c(C)n(C)c2ccc(O)cc12`, the figure is -14.1% (inactive); as for `Cc1ccc(C(=O)c2cc(O)c(O)c([N+](=O)[O-])c2)cc1`, -17.5% (inactive).
As for `CC(=O)Nc1ccc(O)cc1`, the activity, negative = cell killing is -10.5% (inactive).
Take `COc1cc2nc(N3CCN(C(=O)C4CCCO4)CC3)nc(N)c2cc1OC` (stereo not given): the activity, negative = cell killing is -11.4% (inactive).
With `Cc1ncc([N+](=O)[O-])n1CC(C)O` (stereo not given), the activity, negative = cell killing is -7.1% (inactive).
